Data: the supplement of paper PMC6897291
Where a name gives a salt, the structure may show the parent alone.

The compounds below were run on U-2932 (assay: growth inhibition by drug alone (1 - RLU/untreated control) (fraction); higher = stronger inhibition). Conditions: 1000 nM; time (day): 6; 177Lu-lilotomab satetraxetan 0 ug/ml.
Procedure, shortened: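 RIVA or U-2932 cells were left untreated or pretreated for 18 h with a radiolabelled anti-CD37 antibody conjugate (~600 MBq/mg) at 0.5 µg/ml for RIVA or 1 µg/ml for U-2932. The cells were then washed and seeded at 3,000 cells/well on plates pre-printed with the Selleck Cambridge Cancer Compound library, dosed at 10/100 nM for RIVA and 10/1,000 nM for U-2932. From day 3, RealTime-Glo luminescence was read daily after 1 h at 37°C. Growth inhibition was taken as one minus RLU over the mean of the untreated no-drug wells, of which there were 48 per plate.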
For `Nc1nc2[nH]cc(CCc3ccc(C(=O)N[C@@H](CCC(=O)O)C(=O)O)cc3)c2c(=O)[nH]1` [Pemetrexed], the “growth inhibition by drug alone” value was 0.974.
`COc1cc2nccc(Oc3ccc(NC(=O)Nc4cc(C)on4)c(Cl)c3)c2cc1OC` [Tivozanib (AV-951)] was tested, and the “growth inhibition by drug alone” value was 0.0763.
For `CCC(=O)N1CCN(c2ccc(-n3c(=O)ccc4cnc5ccc(-c6cnc7ccccc7c6)cc5c43)cc2C(F)(F)F)CC1` [Torin 1], the “growth inhibition by drug alone” value was 0.87.
`COc1cccc2c1C(=O)c1c(O)c3c(c(O)c1C2=O)C[C@@](O)(C(=O)CO)C[C@@H]3O[C@H]1C[C@H](N)[C@@H](O)[C@H](C)O1` [Epirubicin Hydrochloride] was tested, and the “growth inhibition by drug alone” value was 0.98.
With `Clc1ccc(Nc2nnc(Cc3ccncc3)c3ccccc23)cc1` [Vatalanib dihydrochloride (PTK787)] the “growth inhibition by drug alone” value was -0.12.
`COc1cc2nccc(Oc3ccc(NC(=O)C4(C(=O)Nc5ccc(F)cc5)CC4)cc3)c2cc1OC` [XL-184 free base (Cabozantinib)] was tested, and the “growth inhibition by drug alone” value was -0.036.
With `C[C@@H](O[C@H]1OCCN(Cc2n[nH]c(=O)[nH]2)[C@H]1c1ccc(F)cc1)c1cc(C(F)(F)F)cc(C(F)(F)F)c1` [Aprepitant (MK-0869)] the “growth inhibition by drug alone” value was -0.0573.
For `COc1cc2c(cc1O)CC[C@@H]1[C@@H]2CC[C@]2(C)[C@@H](O)CC[C@@H]12` [2-Methoxyestradiol], the “growth inhibition by drug alone” value was 0.788.
`CNCc1ccc(-c2[nH]c3cc(F)cc4c3c2CCNC4=O)cc1` was tested, and the “growth inhibition by drug alone” value was 0.0343.
In the case of `CC[C@@]1(O)C(=O)OCc2c1cc1n(c2=O)Cc2cc3c(CN(C)C)c(O)ccc3nc2-1` [Topotecan HCl], the “growth inhibition by drug alone” value is reported as 0.981.
`Nc1cc(C(F)(F)F)c(-c2cc(N3CCOCC3)nc(N3CCOCC3)n2)cn1` was tested, and the “growth inhibition by drug alone” value was 0.519.
In the case of `CC(C)(C)c1ccc(S(=O)(=O)/C=C/C#N)cc1`, the “growth inhibition by drug alone” value is reported as 0.365.
`C[C@]1(c2nc3c(C(N)=O)cccc3[nH]2)CCCN1` [ABT-888 (Veliparib)] was tested, and the “growth inhibition by drug alone” value was -0.068.
For `Cc1ccc(NC(=O)c2ccc(CN3CC[C@H](N(C)C)C3)c(C(F)(F)F)c2)cc1Nc1nccc(-c2cncnc2)n1` [Bafetinib (INNO-406)], the “growth inhibition by drug alone” value was 0.062.
`C[C@]12CC[C@@H]3c4ccc(O)cc4CC[C@H]3[C@@H]1CCC2=O` [Estrone] was tested, and the “growth inhibition by drug alone” value was -0.126.
In the case of `O=C(c1ccc(OCCN2CCCCC2)cc1)c1c(-c2ccc(O)cc2)sc2cc(O)ccc12` [Evista (Raloxifene Hydrochloride)], the “growth inhibition by drug alone” value is reported as -0.132.
In the case of `CCN(CC)CCNC(=O)c1c(C)[nH]c(/C=C2\C(=O)Nc3ccc(F)cc32)c1C` [Sunitinib Malate (Sutent)], the “growth inhibition by drug alone” value is reported as -0.207.
In the case of `CCOc1ccc(Nc2nc(-c3c(C)nc4ccccn34)cs2)cc1`, the “growth inhibition by drug alone” value is reported as 0.982.
For `C=CC(=O)N1CCC[C@@H](n2nc(-c3ccc(Oc4ccccc4)cc3)c3c(N)ncnc32)C1`, the “growth inhibition by drug alone” value was 0.832.
In the case of `CS(=O)(=O)c1cccc(CNc2nc(Nc3ccc4c(c3)CCC(=O)N4)ncc2C(F)(F)F)c1`, the “growth inhibition by drug alone” value is reported as 0.085.
For `CC(NC(=O)c1ccccc1/N=C/c1c(O)ccc2ccccc12)c1ccccc1` (stereo not drawn) [Sirtinol], the “growth inhibition by drug alone” value was -0.196.
In the case of `CN(Cc1cnc2nc(N)nc(N)c2n1)c1ccc(C(=O)N[C@@H](CCC(=O)O)C(=O)O)cc1` [Abitrexate (Methotrexate)], the “growth inhibition by drug alone” value is reported as 0.968.
In the case of `OCCn1cc(-c2cnc3nnn(Cc4ccc5ncccc5c4)c3n2)cn1`, the “growth inhibition by drug alone” value is reported as -0.214.
`COc1cc(Nc2ncc(F)c(Nc3ccc4c(n3)NC(=O)C(C)(C)O4)n2)cc(OC)c1OC` [R406(free base)] was tested, and the “growth inhibition by drug alone” value was 0.00754.
In the case of `COc1cccc2c1C(=O)c1c(O)c3c(c(O)c1C2=O)C[C@@](O)(C(=O)CO)C[C@@H]3O[C@H]1C[C@H](N)[C@H](O)[C@H](C)O1` [Doxorubicin (Adriamycin)], the “growth inhibition by drug alone” value is reported as 0.988.
With `CN(NC(=O)CC(=O)NN(C)C(=S)c1ccccc1)C(=S)c1ccccc1` [Elesclomol] the “growth inhibition by drug alone” value was 0.984.
With `CN(C)CCOc1ccc(/C(=C(/CCCl)c2ccccc2)c2ccccc2)cc1` [Toremifene Citrate (Fareston, Acapodene)] the “growth inhibition by drug alone” value was 0.0143.
`CN1CCN(CCOc2cc(OC3CCOCC3)c3c(Nc4c(Cl)ccc5c4OCO5)ncnc3c2)CC1` [Saracatinib (AZD0530)] was tested, and the “growth inhibition by drug alone” value was -0.33.
`CC(C)C[C@H](NC(=O)[C@H](Cc1ccccc1)NC(=O)c1cnccn1)B(O)O` [Bortezomib (Velcade)] was tested, and the “growth inhibition by drug alone” value was 0.985.
For `Cn1cncc1[C@@](N)(c1ccc(Cl)cc1)c1ccc2c(c1)c(-c1cccc(Cl)c1)cc(=O)n2C` [Tipifarnib (Zarnestra)], the “growth inhibition by drug alone” value was 0.863.
`COC(=O)c1ccc2c(C(=Nc3ccc(N(C)C(=O)CN4CCN(C)CC4)cc3)c3ccccc3)c(O)[nH]c2c1` [BIBF1120 (Vargatef)] was tested, and the “growth inhibition by drug alone” value was -0.173.
For `CC[C@@H]1/C=C(\C)C[C@H](C)C[C@H](OC)[C@H]2O[C@@](O)(C(=O)C(=O)N3CCCC[C@H]3C(=O)O[C@H](/C(C)=C/[C@@H]3CC[C@H](Cl)[C@H](OC)C3)[C@H](C)[C@@H](O)CC1=O)[C@H](C)C[C@@H]2OC` [Pimecrolimus], the “growth inhibition by drug alone” value was 0.431.
In the case of `CN(C)CCOc1ccc(-c2nc(-c3ccncc3)c(-c3ccc4c(c3)CC/C4=N\O)[nH]2)cc1`, the “growth inhibition by drug alone” value is reported as 0.134.
With `COc1ccc(CCN2CCN(CCCc3ccccc3)CC2)cc1OC` the “growth inhibition by drug alone” value was -0.298.
With `CNC(=O)c1cc(Oc2ccc(NC(=O)Nc3cc(C(C)(C)C)nn3-c3ccc4ncccc4c3)c(F)c2)ccn1` [DCC-2036 (Rebastinib)] the “growth inhibition by drug alone” value was 0.0187.
`CCC(C)(C)C(=O)O[C@H]1C[C@@H](C)C=C2C=C[C@H](C)[C@H](CC[C@@H]3C[C@@H](O)CC(=O)O3)[C@H]21` [Simvastatin (Zocor)] was tested, and the “growth inhibition by drug alone” value was -0.0808.
With `CCc1ccc(CCOc2ccc(CC3SC(=O)NC3=O)cc2)nc1` (stereo not drawn) [Pioglitazone (Actos)] the “growth inhibition by drug alone” value was 0.0915.
With `O=C(O)C(Cc1c[nH]c2ccccc12)N1C(=O)c2ccccc2C1=O` (stereo not drawn) the “growth inhibition by drug alone” value was -0.115.
